Reference: PubChem BioAssay (NCI)
The panel holds about 83,000 compounds, 20% with a hit somewhere; the sample as a whole holds those more often.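 Results are percent growth after 48 hours of single-concentration exposure. 100 means growth as in untreated cells, lower positive values show inhibition; negative values down to -100 show cell death.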 Unmarked numbers belong to inactive results. Calls of active or inactive are those of the source. How the source made its calls: active means growth percent below 10; inactive means the rest.

Test system: MDA-MB-468 breast
Experiment: NCI-60 one-dose screen, 48 h (100 = growth as untreated, 0 = no growth, -100 = all killed)
Conditions: 10 µM unless noted

SMILES | growth
NC(N)=NC(N)=Nc1cc2ccccc2c2ccccc12 | -14.2% (active)
CCCCc1nc(Cl)c(C2CC(c3ccc(S(N)(=O)=O)cc3)=NN2c2ccc(C#N)cc2)[nH]1 (centres undefined) | 64.5%
Nc1nc(N)c2nc3c(nc2n1)CCCCCCCCCC3 | 58.1%
C=CCn1c(C)nc2cc(Nc3nc(Nc4ccc5nc(C)n(CC=C)c5c4)nc4ccccc34)ccc21 | 118%
Fc1ccc(-c2nnc(-c3c(-c4ccc(F)cc4)nc4ccccn34)o2)cc1 | 92.5%
CCOC(=O)c1c(NC(=O)c2ccc(C(C)(C)C)cc2)sc2cc(O)ccc12 | 87.9%
O=C(Nc1ccccc1)Nc1cccc(-n2cc(-c3ccncc3)c(-c3ccc(O)c(Cl)c3)n2)c1 | 54.8%
CCCCCc1ccc(S(=O)(=O)Nc2cc(-c3csc(N)n3)ccc2OC)cc1 | 78.7%
O=c1[nH]c(CNc2ccc(NCc3c(-c4ccccc4)no[n+]3[O-])cc2)nc2c1cnn2-c1ccccc1 | 33.2%
CC(C)(C)c1nn(-c2ccccc2)c2c1CC1(CN2Cc2ccc(Cl)cc2)C(=O)c2ccccc2C1=O | 88.1%
O=C(Nc1ncc(Cc2ccccc2)s1)c1cc(-c2ccccc2)nc2ccccc12 | 103%
Oc1cccc(-c2nc(N3CCOCC3)c3c4c(sc3n2)CCCC4)c1 | 46.1%
Cc1nc2ccc(Nc3nc(N4CCOCC4)nc(N4CCN(C)CC4)n3)cc2n1Cc1ccccc1 | 66.8%
COC(=O)C[Se]C(=O)Cc1c(C)n(C(=O)c2ccc(Cl)cc2)c2ccc(OC)cc12 | -18.4% (active)
